The list is not random: actives were taken first. Their share in the collection is about 15%.
ELG1 repair inh: ELG1-dependent DNA repair inhibition. HEK293T ELG1-luciferase reporter, luminescence, 16 h; DNA damage induced by 5-fluorouridine. AID 504467. Potency, µM (series often up to 46.1 µM), for the others: at the highest dose activity change, negative = inhibition, actives largely listed as inhibitors. 2.3% of 330,000 active; also: nearly all actives have a fitted effect of over 55% in size
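HEK293T cells expressing luciferase-tagged ELG1 (2,000/well) received 5-Fluorouridine plus compound or DMSO for 16 hr at 37 °C. Luciferase was read by ONE-Glo luminescence after 30 min at room temperature.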
TDP1 cell CPT: DT40-hTDP1 cell growth loss with CPT; 12% of 420,000 active; AID 686979; chicken DT40 Tdp1-/-;hTDP1 cells + 20 nM CPT, ATP luminescence, 48 h; Potency, µM (titrated, usually from 46.2 µM), without a hit: at the highest dose activity change, negative = growth inhibition, usual class: inhibitors; also: nearly all actives have a fitted effect of over 55% in size
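Chicken DT40 Tdp1-/- cells stably complemented with human TDP1 were seeded at 400 cells/well in medium containing 20 nM camptothecin, exposed to pin-transferred compounds, and grown at 37 °C for at least 48 hr. Viability was read as ATP luminescence.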
VP16 counter: inhibits Gal4-VP16 luciferase reporter, ROR gamma counter-screen; Drosophila S2 Gal4-VP16 UAS-luciferase, luminescence, 20 h; Potency, µM (doses to about 53.6 µM), for inactives: at the top dose activity, negative = inhibition, actives largely listed as inhibitors; 3.5% of 310,000 active; AID 2546;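 also: Gal4-VP16 expression switched on by copper sulfate through the metallothionein promoter; nearly all actives have a fitted effect of over 50% in size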
12-LOX inh: blocks human arachidonate 12S-lipoxygenase | P18054 | purified 12hLO, xylenol orange hydroperoxide absorbance | Potency, µM (doses to about 108 µM), for the others: at the highest dose activity change, negative = inhibition, usual class: inhibitors | 1.1% of 580,000 active | AID 1671190
Target sequence (P18054 whole entry, looked up): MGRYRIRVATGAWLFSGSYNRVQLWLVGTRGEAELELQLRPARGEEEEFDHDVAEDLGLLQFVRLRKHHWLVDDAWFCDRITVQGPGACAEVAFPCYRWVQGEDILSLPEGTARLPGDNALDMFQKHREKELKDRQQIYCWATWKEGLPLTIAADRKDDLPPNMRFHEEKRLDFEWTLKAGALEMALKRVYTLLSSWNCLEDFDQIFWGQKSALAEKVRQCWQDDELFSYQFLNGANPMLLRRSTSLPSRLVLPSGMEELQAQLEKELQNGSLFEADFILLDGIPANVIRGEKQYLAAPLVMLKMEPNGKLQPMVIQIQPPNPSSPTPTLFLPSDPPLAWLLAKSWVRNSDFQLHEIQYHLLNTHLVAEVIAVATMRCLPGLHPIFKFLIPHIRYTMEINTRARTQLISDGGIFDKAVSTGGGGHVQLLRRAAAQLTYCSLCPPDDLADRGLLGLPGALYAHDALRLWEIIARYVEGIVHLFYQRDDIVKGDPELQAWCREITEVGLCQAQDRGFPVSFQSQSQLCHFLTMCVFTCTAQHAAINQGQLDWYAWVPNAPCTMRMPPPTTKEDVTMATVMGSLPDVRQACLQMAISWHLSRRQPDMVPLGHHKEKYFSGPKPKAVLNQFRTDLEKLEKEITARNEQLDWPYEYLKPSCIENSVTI
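Hydroperoxide product was detected by ferrous iron/xylenol orange as the 573 to 405 nm absorbance ratio. Arachidonic acid at 40 uM (final) was turned over for 30 min at room temperature by 150 nM human 12hLO, pH 7.0 Hepes buffer, after 15 min compound preincubation.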
RORgamma inh: inhibitors of mouse ROR gamma transcriptional activity. Potency, µM (titrated, usually from 53.6 µM), for inactives: top-dose activity change, negative = inhibition, hits mostly inhibitors. Drosophila S2 Gal4-RORgamma UAS-luciferase reporter, 20 h. 5.4% of 310,000 active. P51450; also: nearly all actives have a fitted effect of over 60% in size
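Schneider cells (Drosophila), stable Gal4 DBD–ROR gamma + UAS-luc; 1 hr cmpd preincubation; Cu2+ induction 700 uM final; 20 hr ambient; luminescence.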
TDP1 cell noCPT: qHTS for Inhibitors of human tyrosyl-DNA phosphodiesterase 1 (TDP1): qHTS in cells in absence of CPT. DT40 Tdp1-/- hTDP1 cells, no CPT, ATP luminescence, 48 h. Potency, µM (top dose mostly 46.2 µM), for the others: at the top dose activity change, negative = growth inhibition, actives largely listed as inhibitors. 15% of 420,000 active; also: nearly all actives have a fitted effect of over 55% in size
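A cellular qHTS used chicken DT40 cells lacking endogenous Tdp1 but carrying stably transfected human TDP1. Compounds were applied without camptothecin, and cell growth kinetics were judged by ATP-dependent luminescence after ≥48 hr.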
The depositor's hits bear a star; [ ] = another dose, or the depositor's remark. Calls follow the shape of the dose curve; as a rule, active = well fitted curve in the direction sought with a large enough effect; inconclusive = small, poorly fitted or top-dose-only effect, or another doubt; inactive = no such curve, though single readings can be large; an effect the other way counts as inactive or inconclusive. % is scaled to controls: 0 for no effect and ±100 for the full control effect; potency is read from the fitted curve at half-maximal effect.

What do the screens show for `Cc1cc(C(=O)CN2C(=O)C3CC=CCC3C2=O)c(C)n1-c1ccccc1` (stereo not given)?
ELG1 repair inh: inconclusive; TDP1 cell CPT: 23µM*; VP16 counter: 13µM*; 12-LOX inh: -2%; RORgamma inh: inconclusive; TDP1 cell noCPT: 23µM*

How did CSc1nc2ccccc2c(=O)n1CC(=O)c1ccccc1 do in these assays?
12-LOX inh: -27%

What do the screens show for `COCCc1noc([C@@H]2CN(Cc3ccc4[nH]ccc4c3)C[C@H]2CO)n1`?
12-LOX inh: 34%

Results for CCN(CC)CC(=O)Nc1sc(C)cc1C(=O)c1ccccc1 ?
ELG1 repair inh: -2%; TDP1 cell CPT: inconclusive; VP16 counter: inconclusive; 12-LOX inh: 27%; RORgamma inh: 7.1µM*; TDP1 cell noCPT: inconclusive

What do the screens show for `Cc1ccc(S(=O)(=O)N2CCCCC2)cc1C(=O)N(C)CC(=O)Nc1ccc(Cl)c(C(F)(F)F)c1`?
ELG1 repair inh: inconclusive; TDP1 cell CPT: inconclusive; VP16 counter: inconclusive; 12-LOX inh: inactive; RORgamma inh: -1%; TDP1 cell noCPT: inconclusive

How did COc1ccc(C(=O)N2CC3(Cc4ccccc4N(C(C)=O)C3)C2)cc1 do in these assays?
12-LOX inh: 41%

Results for O=C(O)CCNc1cc(N2CCN(C(=O)c3ccco3)CC2)c2noc3c2c1C(=O)c1ccccc1-3 ?
ELG1 repair inh: -1%; TDP1 cell CPT: -2%; VP16 counter: -13%; 12-LOX inh: -11%; RORgamma inh: -12%; TDP1 cell noCPT: -26%

Results for CC(=O)N1CC2(Cc3ccccc31)CN(C(=O)c1ccccc1C)C2 ?
12-LOX inh: 21%[176 µM]

Results for CCN(c1ccccc1)S(=O)(=O)c1ccc(C(=O)NC2CC(C)(C)NC(C)(C)C2)cc1 ?
12-LOX inh: 69%

Results for Cn1c(CNC(=O)C(Cc2ccccc2)NC(=O)Cc2ccc(Cl)cc2)cc(=O)n(C)c1=O (stereo not given) ?
12-LOX inh: 5%

Results for CCCOc1ccc(C(O)(CCN2CCCCC2)c2ccccc2OC)cc1 (stereo not given) ?
ELG1 repair inh: -19%; TDP1 cell CPT: 18µM*; VP16 counter: -3%; 12-LOX inh: -11%; RORgamma inh: 6%; TDP1 cell noCPT: 15µM*

What do the screens show for `CCCN(CCC)CCCNC(=O)C1CCCN(Cc2nc(-c3ccc(Cl)cc3)oc2C)C1` (stereo not given)?
TDP1 cell CPT: 12µM*; 12-LOX inh: -8%; TDP1 cell noCPT: 9.2µM*

How did Cc1ccc(NC(=S)NCc2ccc(F)cc2)cc1 do in these assays?
TDP1 cell CPT: inconclusive; 12-LOX inh: 10%; TDP1 cell noCPT: 26µM*

What do the screens show for `N#C/C(=C\c1ccc(-c2ccccc2Cl)o1)c1ccc(Cl)cc1`?
12-LOX inh: 4%

How did COCCOC(=O)C1=C(C)NC(C)=C(C(=O)OC(C)C)[C@H]1c1cccc([N+](=O)[O-])c1 do in these assays?
VP16 counter: 3%[17 µM]; RORgamma inh: 0%[16.9 µM]

How did O=C(CN1c2ccccc2Sc2ccccc21)NNC(=S)Nc1ccc(Cl)cc1Cl do in these assays?
ELG1 repair inh: -6%; TDP1 cell CPT: inconclusive; VP16 counter: inconclusive; 12-LOX inh: -2%; RORgamma inh: 13µM*; TDP1 cell noCPT: inconclusive

How did COc1ccc(C(=O)/C=C/C(=O)N(CC(=O)NC2CCCCC2)Cc2ccccc2OC)c(O)c1 do in these assays?
ELG1 repair inh: inconclusive; TDP1 cell CPT: 1.6µM*; VP16 counter: inconclusive; 12-LOX inh: -14%; RORgamma inh: inconclusive; TDP1 cell noCPT: 2.1µM*

How did CCOc1ccccc1NC(=O)CSc1nc(=O)n(Cc2ccccn2)c2c1CCC2 do in these assays?
ELG1 repair inh: -5%; TDP1 cell CPT: -4%; 12-LOX inh: inconclusive; TDP1 cell noCPT: -23%

Results for Cc1csc(NC(=O)CSc2nc3ccccc3c(=O)[nH]2)n1 ?
ELG1 repair inh: 0%; TDP1 cell CPT: -24%; VP16 counter: 3%; 12-LOX inh: -5%; RORgamma inh: 35%; TDP1 cell noCPT: -27%

How did Nc1nonc1-n1nnc(C(=O)N/N=C/c2ccoc2)c1CSc1ccc(Cl)cc1 do in these assays?
ELG1 repair inh: -18%; TDP1 cell CPT: -10%; VP16 counter: 13µM*; 12-LOX inh: -10%; RORgamma inh: 7.1µM*; TDP1 cell noCPT: -22%

How did O=C(CSc1ncnc2c1cnn2-c1ccccc1)NC1CCCC1 do in these assays?
ELG1 repair inh: inconclusive; TDP1 cell CPT: 18µM*; 12-LOX inh: 22%; TDP1 cell noCPT: 23µM*

What do the screens show for `CNC(=O)C(C)n1nc(-c2cc(C)ccc2C)c2ccccc2c1=O` (stereo not given)?
12-LOX inh: 5%

How did COc1ccccc1N1CCN(C(=O)/C=C/c2ccc3c(c2)OCO3)CC1 do in these assays?
ELG1 repair inh: -3%; TDP1 cell CPT: 21µM*; VP16 counter: 3%; 12-LOX inh: 15%; RORgamma inh: 7%; TDP1 cell noCPT: 21µM*

How did CN(C)c1ccc(CNc2ncnc3sccc23)cc1 do in these assays?
ELG1 repair inh: -20%; TDP1 cell CPT: 4.1µM*; VP16 counter: 7.1µM*; 12-LOX inh: -14%; RORgamma inh: inconclusive; TDP1 cell noCPT: 2.1µM*

Results for COc1ccccc1-c1noc(CCCC(=O)N2CCOCC2)n1 ?
ELG1 repair inh: 15%; TDP1 cell CPT: -4%; VP16 counter: 4%; 12-LOX inh: -9%; RORgamma inh: inconclusive; TDP1 cell noCPT: -22%

What do the screens show for `COc1ccc(/C=C/C(=O)Sc2ccc(C)cc2)cc1`?
12-LOX inh: 2%

Results for O=C(COc1ccccc1)NC1CCCc2c1[nH]c1c(Cl)cccc21 (stereo not given) ?
12-LOX inh: 25%

How did O=C(CC1CC2CCC1C2)N1CCN(S(=O)(=O)c2ccccc2C(F)(F)F)CC1 (stereo not given) do in these assays?
ELG1 repair inh: 11µM*; TDP1 cell CPT: -10%; 12-LOX inh: 26%; TDP1 cell noCPT: inconclusive

Results for Nc1ccc(C(=O)N2N=C(c3ccccc3)CC2(O)C(F)(F)F)cc1 (stereo not given) ?
ELG1 repair inh: -1%; TDP1 cell CPT: 3%; VP16 counter: -18%; 12-LOX inh: 15%; RORgamma inh: 10µM*; TDP1 cell noCPT: -9%

High-throughput results: PubChem BioAssay, National Center for Advancing Translational Sciences (NCATS)
